# Results from PubChem BioAssay AID743312 (Broad Institute, 2014).
# Results with a measured potency or affinity are listed apart. Unmarked numbers belong to inactive results. Activity calls are given as the source filed them. No rule for the calls is given here.
# Assay: toxicity to A549 lung cells – cell-based, plate reader, dry powder, set 6, cytotoxicity control, dose response (AID 743312)
# Conditions: series mostly up to 26 µM; activity change, negative = cytotoxicity: at the top concentration
Compound,"activity change, negative = cytotoxicity",outcome
Fc1cccc2c1[nH]c(=S)n2CCOc1ccccc1,-11.3%,–
Cc1ccccc1OCCn1cnc2ccccc21,-4.27%,–
COc1cccc(OCCn2cnc3ccccc32)c1,-10.1%,–
COCc1nc2ccccc2n1CCOc1ccc(C(C)(C)C)cc1,-14%,–
Cc1cc2ncn(CCOc3ccccc3)c2cc1C,-2.58%,–
CCCCc1nc2ccccc2n1CCOc1ccccc1,14.4%,–
COc1ccccc1OCCn1c(=S)[nH]c2ccccc21,22.9%,–
CCCc1nc2ccccc2n1CCOc1ccccc1,-24.4%,–
Cc1cccc(OCCn2c(=S)[nH]c3cc(F)ccc32)c1,-13.9%,–
CCc1nc2ccccc2n1CCOc1ccccc1,-6.05%,–
COc1ccccc1OCCn1c(SC)nc2ccccc21,4.85%,–
Cc1ccc2c(c1)[nH]c(=S)n2CCOc1ccccc1,14%,–
CSc1nc2ccccc2n1CCOc1ccccc1,-2.73%,–
CC(C)Oc1cccc(OCCn2cnc3ccccc32)c1,18.7%,–
Clc1ccccc1OCCn1cnc2ccccc21,16%,–
Fc1ccc2c(c1)[nH]c(=S)n2CCOc1ccccc1,–,inactive
CC(C)Oc1ccc(OCCn2cnc3ccccc32)cc1,-7.64%,–
Clc1ccc(OCCn2cnc3ccccc32)cc1,-13.9%,–
c1ccc(COc2ccc(OCCn3cnc4ccccc43)cc2)cc1,-10.8%,–
COc1cc(C)ccc1OCCn1cnc2ccccc21,-1.25%,–
Cc1ccc(OCCn2cnc3cc(C)c(C)cc32)cc1,-14.1%,–
